We go through 40 molecules from the supplement of paper PMC4954754.

± gives the uncertainty stated by the source.

The test relates to HEK293T-Rex ERSE-FLuc. The experiment in a line: ERSE-FLuc reporter activation, triplicate confirmation, relative to 500 nM thapsigargin (% of thapsigargin); higher = stronger ATF6/ERSE reporter activation. The conditions noted are these: 6.8 µM; 18 h; screen: confirmation. The procedure: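 HEK293T-Rex cells stably expressing the ERSE-firefly luciferase (BiP promoter, ATF6-preferring) or XBP1-splicing Renilla luciferase (IRE1/XBP1s) reporter, 1536-well plates, compound at 6.8 µM for 18 hr at 37 °C; luminescence read […] and expressed as % activation = 100*(compound - median DMSO)/(median 500 nM thapsigargin - median DMSO). Primary screen was single-pass; confirmation screen in triplicate (mean ± SD).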
Molecule `O=C(Nc1ccc(O)cc1)c1ccc2ccccc2c1` came in with an ERSE-FLuc reporter activation of 28.3 ± 11.

The molecule `O=C(N/N=C\C(Cl)=C\c1ccccc1)c1n[nH]c2c1CCCC2` showed an ERSE-FLuc reporter activation of 33.3 ± 7.3.

In turn, `Cc1ccc(O)c(NC(=O)c2cc(C3CC3)on2)c1` showed an ERSE-FLuc reporter activation of 59.4 ± 7.7.

In turn, `CCCc1cc(C(=O)Nc2cc(C)ccc2O)no1` yielded an ERSE-FLuc reporter activation of 83.4 ± 6.3.

Turning to `C=CCNC(=O)c1cc(-c2cccs2)on1`, the ERSE-FLuc reporter activation was 72.1 ± 6.

For `Fc1ccc(-c2nnc3ccc(N4CCN(c5ccccn5)CC4)nn23)cc1`, the ERSE-FLuc reporter activation is 34.3 ± 3.5.

For `Oc1ccc(-c2csc(-c3cccnc3)n2)cc1O`, the ERSE-FLuc reporter activation stood at 29.3 ± 1.4.

In the case of `Cc1ccc(Nc2nc(N)c3ccccc3n2)cc1Cl`, the ERSE-FLuc reporter activation was 34.8 ± 5.8.

In the case of `N#Cc1ccc(-c2cccs2)nc1SCc1ccccn1`, the ERSE-FLuc reporter activation amounted to 25.2 ± 6.2.

`COc1ccc(/C=N/c2sc3c(c2C(N)=O)CCCC3)cc1` showed an ERSE-FLuc reporter activation of 26.4 ± 4.8.

As to `O=C(N/N=C/c1ccc(O)c(O)c1)c1cccc(Cl)c1`, the ERSE-FLuc reporter activation was determined as 32.8 ± 3.2.

Consider `N#Cc1c(NC(=O)c2ccc3ncsc3c2)sc2c1CCC2`, for which the ERSE-FLuc reporter activation is 32.1 ± 2.5.

As for `CCOC(=O)c1sc(NC(=O)c2cccc3ccccc23)nc1C`, the ERSE-FLuc reporter activation stood at 27.3 ± 2.2.

The molecule `Cc1cccc2c1[nH]c1nc(N/N=C\c3c[nH]c4ccccc34)nnc12` registered an ERSE-FLuc reporter activation of 60.4 ± 14.

Take `Nc1ccc2nc(-c3cc(Cl)c(N)c(Cl)c3)[nH]c2c1`: the ERSE-FLuc reporter activation came to 35.6 ± 10.

Regarding `CCCCCCOc1ccc(/C(C)=N/NC2=NCCN2)cc1[N+](=O)[O-]`, the ERSE-FLuc reporter activation is 31.3 ± 2.8.

Molecule `Cc1ccc(C(=O)Nc2ccccc2N)cc1` showed an ERSE-FLuc reporter activation of 56.8 ± 4.5.

As to `CCCCNC(=O)c1cc(-c2ccc(F)cc2)on1`, the ERSE-FLuc reporter activation amounted to 40.8 ± 5.3.

Turning to `Cc1ccc2nc(/C(C#N)=C/c3ccc(O)c(O)c3)[nH]c2c1`, the ERSE-FLuc reporter activation worked out at 38.9 ± 2.7.

With `CCOc1cccc(C(=O)Nc2ccc(-c3nc4ccc(C(=O)c5ccccc5)cc4[nH]3)cc2)c1`, the ERSE-FLuc reporter activation was 28.6 ± 4.7.

Turning to `N#C/C(=C/c1ccc(O)c(O)c1)c1nc2ccccc2s1`, the ERSE-FLuc reporter activation was found to be 51.2 ± 8.1.

In the case of `CCCCCOc1ccc(N/C(N)=N/c2nc(C)cc(C)n2)cc1`, the ERSE-FLuc reporter activation stood at 110 ± 12.

`N#Cc1c(NC(=O)c2ccc(Br)cc2)sc2c1CCCC2` displayed an ERSE-FLuc reporter activation of 27.3 ± 5.2.

`Cc1ccc(/C=C(\C#N)C(=O)Nc2cccc(Cl)c2)o1` registered an ERSE-FLuc reporter activation of 26.2 ± 10.

For `COc1ccc(-c2cc(C(=O)Nc3cc(C)ccc3O)on2)cc1OC`, the ERSE-FLuc reporter activation is 33.8 ± 1.9.

Consider `COc1ccccc1-c1cc(C(=O)Nc2cc(C)ccc2O)no1`, for which the ERSE-FLuc reporter activation was determined as 29.1 ± 4.

`Cc1ccc(O)c(N=CC2=C(O)c3ccccc3C2=O)c1` registered an ERSE-FLuc reporter activation of 78.8 ± 6.2.

As to `N#C/C(=C/c1ccc(O)c(O)c1)c1nc2ccccc2[nH]1`, the ERSE-FLuc reporter activation stood at 29.7 ± 1.1.

`CC(=Nc1ccc(O)cc1)c1sc2ccccc2c1O` came in with an ERSE-FLuc reporter activation of 27.4 ± 4.2.

As for `O=C(CCc1ccccc1)Nc1ccc(Cl)cn1`, the ERSE-FLuc reporter activation stood at 27.8 ± 4.6.

In turn, `CCN(CC)c1ccc2cc(-c3nc4ccccc4n3C)c(=O)oc2c1` showed an ERSE-FLuc reporter activation of 34.2 ± 4.2.

`COc1ccccc1/C=N/Nc1nc(-c2ccccc2)cc(=O)[nH]1` showed an ERSE-FLuc reporter activation of 25.2 ± 1.8.

`CCCNC(=O)c1cc(-c2cccs2)on1` returned an ERSE-FLuc reporter activation of 51.5 ± 5.4.

`CN(C)c1ccc(/C=N/NC(=O)c2cccc(Br)c2)cc1` returned an ERSE-FLuc reporter activation of 26.5 ± 2.7.

`C=CCn1c(N2CCC(C(=O)NCCc3ccc(O)c(O)c3)CC2)nc2ccccc21` showed an ERSE-FLuc reporter activation of 28.9 ± 6.2.

As to `Cc1cc2nc(/C(C#N)=C/c3ccco3)[nH]c2cc1C`, the ERSE-FLuc reporter activation was found to be 34.1 ± 8.6.

On to `Cc1ccc(/C=N/NC(=O)c2cccc(Cl)c2)cc1`, for which the ERSE-FLuc reporter activation came out at 31.9 ± 1.9.

On to `CCOc1cc(/C=C2/NC(=O)N(c3cccc(Cl)c3)C2=O)ccc1O`, for which the ERSE-FLuc reporter activation is 30.5 ± 9.3.

`O=C(Nc1ccccc1O)c1ccc(C(=O)c2ccccc2)cc1`: the ERSE-FLuc reporter activation worked out at 41.5 ± 9.7.

In turn, `O=C(CCCCCCC(=O)Nc1ccccc1)NO` returned an ERSE-FLuc reporter activation of 59.2 ± 17.
